# In the library only some 4% were active in any assay of this set; here they are far more common.
# CCHF vOTU inh-1: CCHFV vOTU protease inhibitors, primary screen, biochemical, Pep-AMC substrate, fluorescence; inhibition, % at 11.5 µM; AID 651958, 2012; Crimean-Congo hemorrhagic fever virus L polyprotein viral ovarian tumor (vOTU) protease …; 0.55% of 370,000 active
# Mtb FBA inh: Mtb FBA enzyme inhibitors, primary screen, biochemical, fluorescence, strain H37Rv; AID 588726, 2011; inhibition, % at 1 µM; 2.3% of 360,000 active; purified M. tuberculosis FBA, fluorescence read-out; in the data active means inhibition above about 27%
# Target sequence (P9WQA3 whole entry, looked up): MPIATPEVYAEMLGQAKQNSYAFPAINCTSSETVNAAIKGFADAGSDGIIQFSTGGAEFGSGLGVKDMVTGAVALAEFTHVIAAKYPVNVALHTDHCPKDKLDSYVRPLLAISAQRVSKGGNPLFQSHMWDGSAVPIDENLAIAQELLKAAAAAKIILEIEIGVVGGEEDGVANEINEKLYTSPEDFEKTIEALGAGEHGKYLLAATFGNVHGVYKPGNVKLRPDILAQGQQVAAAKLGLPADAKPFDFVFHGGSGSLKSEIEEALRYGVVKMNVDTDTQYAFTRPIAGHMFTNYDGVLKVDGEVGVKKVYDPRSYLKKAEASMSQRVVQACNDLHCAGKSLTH
# MazF activator: activators of E. coli MazEF toxin-antitoxin RNase, primary screen, biochemical, fluorescence, uHTS; Endoribonuclease toxin MazF (Escherichia coli (strain K12)), P0AE70; FAM/BHQ RNA-DNA oligo cleavage fluorescence, 5 h; activation, % at 20 µM; 0.32% of 350,000 active; AID 504720, 2011; in the data active means activation above about 50%
# Mtb betalactam: beta-lactam sensitization of Mtb H37Rv, H37Rv; 0.27% of 330,000 active; AID 434955, 2010; inhibition, % at 25 µM; M. tuberculosis H37Rv growth with meropenem, percent inhibition; call rule not given here;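 further: growth measured after seven days incubation then overnight dye step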
# GDH-TPI counter: GDH-TPI coupling enzyme inhibitors, primary screen, artefact control for M. tuberculosis FBA inhibitor project, biochemical, absorbance, full deck. GDH-TPI coupled enzyme counterscreen, NADH absorbance. inhibition, % at 4.8 µM. 1.2% of 360,000 active. AID 588335, 2011
# CCHF vOTU inh-2: CCHFV vOTU protease inhibitors, confirmation, biochemical, Pep-AMC substrate, fluorescence; shares compounds with CCHF vOTU inh-1; Recombinant CCHFV vOTU; inhibition, % at 11.5 µM; 17% of 1,900 active
# A number is an active result; n = inactive; x = no result shown. Unless noted, no stated cut-off is given here; in the data, active means inhibition above about 30%; inactive means the rest.
SMILES,CCHF vOTU inh-1,Mtb FBA inh,MazF activator,Mtb betalactam,GDH-TPI counter,CCHF vOTU inh-2
Cc1nc2ccc(S(=O)(=O)NCC(=O)NCc3cccs3)cc2s1,n,x,x,x,x,x
Cc1cc(C(=O)N/N=C2\CC(=O)c3ccccc32)c(C)n1-c1ccccc1,30,n,n,n,n,n
Nc1cccc2cnccc12,48.1,n,n,n,n,n
O=C(O)[C@H](Cc1ccccc1)NC(=O)N1CCN(c2cccc(C(F)(F)F)c2)CC1,n,n,n,n,n,x
CN(C)c1ccc(C=c2c3cc(O)ccc3n3c2cc(-c2ccccc2)[n+]3C)cc1,47,n,n,x,n,41
COc1ccc(NS(=O)(=O)c2cc(NC(=O)CCc3ccccc3)ccc2N2CCOCC2)cc1,n,n,n,x,n,x
CCCC[n+]1ccn(C2=C([O-])c3ccccc3C(=O)/C2=N\S(=O)(=O)c2ccccc2)c1,58.2,n,n,n,n,53.8
CCOC(=O)c1c(C)oc2c1c(C=NCc1ccccn1)c(O)c1ccccc12,63.1,n,n,x,n,n
CCn1c(=O)c2cc(C(=O)NCCC(C)C)sc2c2ccccc21,n,n,n,n,n,x
O=C(N[C@H](C(=O)N1CCC[C@H]1C(=O)NCc1ccccc1)c1ccccc1)C1CCCC1,n,x,x,x,x,x
Cc1cc(C)c2nc(-c3ccccn3)cc(C(=O)Nn3cnnc3)c2c1,n,n,n,n,n,x
CCCOc1ccc(N)cc1N,85,n,n,n,n,n
CCOC(=O)c1c(CSC(=N)N)n(-c2ccc(C)cc2)c2cc(Br)c(OC(C)=O)cc12,45.8,n,n,n,n,n
C=CCNc1nc(C(=O)OC(C)C(=O)c2ccc(C)cc2)cs1 (stereo not given),n,n,n,n,n,x
CCCCCCCCN1C(=O)[C@@H](CC(=O)N2CCN(C(=O)c3ccco3)CC2)C[C@@]2(C(=O)OC)C1=C[C@H](C(C)C)O[C@@H]2C1CC1,32,x,x,x,x,n
Cc1ccc(NC(=O)C(c2ccccc2)N2CCN(CC(=O)N3CCOCC3)CC2)cc1 (stereo not given),34,n,n,n,n,n
COc1cc(C)c(C2NC(=O)c3ccccc3N2)cc1C (stereo not given),n,n,n,x,n,x
C[C@@H]1CN([C@H](C)CO)C(=O)c2cc(Br)cnc2O[C@H]1CN(C)C(=O)c1ccccc1,34,n,n,x,n,n
COc1ccc(/C=N/Nc2nnc(C)n2N)cc1OC,91,n,n,n,n,n
Cc1ccccc1N=C1c2ccccc2C(=O)C1[N+](=O)[O-] (stereo not given),34,n,n,n,n,n
CCc1nc2c(OCCC3CCCCC3)cccn2c1N(C)C(=O)c1ccncc1,31,n,x,x,n,n
COc1ccc(OCC(=O)NNC(=O)C(=O)Nc2cc(OC)ccc2OC)cc1,35,n,n,n,n,n
CCOC(=O)c1cnc(Nc2ccccc2)nc1C(F)(F)F,34,n,n,n,n,n
Cc1cc(SCC(=O)NC2CC2)nc2ccccc12,40.4,n,n,n,n,n
O=C(OC12CCCN(C1)/C(=C/c1cccnc1)C2)c1cccc(F)c1 (stereo not given),n,x,x,x,x,x
SMILES,CCHF vOTU inh-1,Mtb FBA inh,MazF activator,Mtb betalactam,GDH-TPI counter,CCHF vOTU inh-2
CC1(C)OC(=O)C(=NNc2ccccc2[N+](=O)[O-])C(=O)O1,30,n,n,n,n,n
CC(=O)c1sc(NC(=O)C2COc3ccccc3O2)nc1C (stereo not given),n,n,n,n,n,x
C[C@@H]1CN(c2ccc(N3CCN(C(=O)OC(C)(C)C)C[C@@H]3C)cc2C#N)C[C@H](C)O1,41,x,x,x,x,n
CC(C)[C@H](NC(=O)c1cc2cc(Cl)ccc2n1C)C(=O)N1CCC(C(=O)O)CC1,n,n,n,n,n,x
COc1cc(/C=C(\C#N)c2nc3ccccc3o2)ccc1O,33,n,n,n,n,n
CCC(C)n1c(=N)c(C#N)cc2c(=O)n3cc(C)ccc3nc21 (stereo not given),n,n,n,n,n,x
COc1ccc(/C=N/Nc2nnc(C)n2N)cc1OC(C)=O,93,n,n,n,n,n
O=C(Nc1ccc(-c2nc3cc(Cl)ccc3o2)cc1)C1CCCO1 (stereo not given),n,n,n,n,n,x
CCn1c(N)nc2ccccc21,n,n,n,n,n,x

# Screening data as filed in PubChem BioAssay.
